Screening results (PubChem BioAssay)
Sampled rows, rich in hits. Any-hit rate of the full collection: about 3.2%.
Tau fil binding: tau filament binding; P10636; recombinant tau filaments, thioflavin S fluorescence, 15 h; filaments grown with octadecylsulfate alongside compound; Potency, µM (highest dose often 57.1 µM), without a hit: at the top dose activity change, negative = inhibition; hit rate 2% among 71,000; AID 596;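 further: potency means the concentration at half of the fitted maximal effect; on the % scale 0 is the no-effect control and ±100 the full control effect; actives lower thioflavin S fluorescence by blocking filaments or displacing dye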
Target sequence (P10636 whole entry, looked up): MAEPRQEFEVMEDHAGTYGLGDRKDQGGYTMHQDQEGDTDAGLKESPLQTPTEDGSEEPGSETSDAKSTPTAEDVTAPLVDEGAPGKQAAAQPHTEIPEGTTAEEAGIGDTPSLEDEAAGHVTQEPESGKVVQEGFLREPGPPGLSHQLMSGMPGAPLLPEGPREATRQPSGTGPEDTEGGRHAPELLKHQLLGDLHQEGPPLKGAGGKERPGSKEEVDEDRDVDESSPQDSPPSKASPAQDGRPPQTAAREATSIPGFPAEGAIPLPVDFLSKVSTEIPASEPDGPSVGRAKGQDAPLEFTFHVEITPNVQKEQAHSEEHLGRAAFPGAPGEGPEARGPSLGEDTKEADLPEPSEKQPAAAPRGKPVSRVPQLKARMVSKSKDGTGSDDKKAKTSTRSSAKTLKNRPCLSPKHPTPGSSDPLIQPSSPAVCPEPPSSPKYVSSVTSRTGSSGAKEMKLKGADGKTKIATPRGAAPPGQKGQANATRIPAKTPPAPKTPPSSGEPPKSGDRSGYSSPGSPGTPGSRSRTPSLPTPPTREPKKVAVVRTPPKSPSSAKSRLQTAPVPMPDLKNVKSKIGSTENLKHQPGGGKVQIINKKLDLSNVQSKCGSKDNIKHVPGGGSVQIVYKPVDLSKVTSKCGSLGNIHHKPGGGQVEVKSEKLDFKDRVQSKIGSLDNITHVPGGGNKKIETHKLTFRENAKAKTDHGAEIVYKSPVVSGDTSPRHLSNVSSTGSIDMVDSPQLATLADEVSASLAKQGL
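His-tagged recombinant human tau (exons 2, 3, 10; 1 uM final) fibrillized with 30 uM sodium octadecylsulfate, 15 h at 37 C, in pH 7.4 HEPES buffer with 10 uM thioflavine S and 5 mM DTT. Reduced ThS fluorescence (450/510 nm) marks activity.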
Pol III holo inh: inhibitors of bacterial DNA polymerase III holoenzyme; reconstituted DNA polymerase III holoenzyme replication, biochemical; Potency, µM (highest dose often 57.1 µM), without a hit: top-dose activity change, negative = inhibition; hit rate 0.25% among 71,000; further: potency means the concentration at half of the fitted maximal effect; on the % scale 0 is the no-effect control and ±100 the full control effect
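Reconstituted *E. coli* holoenzyme (0.35 nM Pol III, 1 nM beta, 154 nM SSB, 2 nM primase) was preincubated with compound for 15 min at RT. Synthesis on 1.4 nM ssM13Gori ran 35 min, then was stopped with PicoGreen/EDTA and read as dsDNA fluorescence.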
p53ts 39C tox: p53ts cell cytotoxicity, nonpermissive temperature; H1299-p53A138V viability at 39C, ATP luminescence, 24 h; Potency, µM (doses to about 46.1 µM), without a hit: at the highest dose activity change, negative = cell killing, hits mostly cytotoxic; hit rate 1.5% among 130,000; further: potency means the concentration at half of the fitted maximal effect; on the % scale 0 is the no-effect control and ±100 the full control effect; nearly all actives have a fitted effect of over 55% in size
TsaE inh: displaces an ADP probe from E. coli YjeE (TsaE). purified YjeE enzyme, qHTS inhibition assay. Potency, µM. hit rate 0.05% among 71,000
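Fluorescence polarization of a BODIPY Texas Red–ADP probe (2 uM) bound to purified YjeE (10 uM) was read after 15 min room-temperature incubation with compounds. Loss of polarization marks inhibitors; ADP serves as titrated control.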
p53ts 32C tox: p53ts cell cytotoxicity, permissive temperature. H1299-p53A138V at 32C, ATP luminescence viability, 24 h. Potency, µM (titrated, usually from 46.1 µM), without a hit: at the highest dose activity change, negative = cytotoxicity, actives largely listed as cytotoxic. hit rate 0.93% among 130,000;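 further: potency means the concentration at half of the fitted maximal effect; 0% = DMSO and -100% = full killing by reference compound; nearly all actives have a fitted effect of over 55% in size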
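ATP-content luminescence (ATPlite) read-out after 24 h compound exposure at 32C in H1299-p53A138V cells (600/well). Tested up to 46 uM. Normalized to DMSO (0%) and 100 uM tamoxifen (100% killing); Hill-fit AC50.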
ERK AVP inh: inhibitors of vasopressin-stimulated ERK signaling pathway; Potency, µM (highest dose often 57.5 µM), without a hit: top-dose activity, negative = inhibition, most hits filed as inhibitors; HEK293-V1b, vasopressin-stimulated pERK AlphaScreen; hit rate 0.99% among 72,000; further: potency means the concentration at half of the fitted maximal effect; on the % scale 0 is the no-effect control and ±100 the full control effect; nearly all actives have a fitted effect of over 55% in size
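HEK293 cells stably expressing V1b receptor, preincubated 30 min at 37 °C with compound, then stimulated 5 min with 25 nM vasopressin. Phospho-ERK by AlphaScreen SureFire after 5 h RT; normalized to DMSO and vasopressin; AC50 by Hill fit.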
* hit, by the source's call; i = inactive; ? = inconclusive; / = not tested or not shown; [ ] = another dose, or the depositor's remark. The call rests on the fitted dose curve; in most records, active means well fitted curve in the direction sought with a large enough effect; inconclusive means small, poorly fitted or top-dose-only effect, or another doubt; inactive means no such curve, though single readings can be large; an effect the other way counts as inactive or inconclusive.

SMILES | Tau fil binding | Pol III holo inh | p53ts 39C tox | TsaE inh | p53ts 32C tox | ERK AVP inh
Cc1cccc(NC(=O)c2cnc3sccn3c2=O)c1 | -10.1% | -5.0% | 10µM* | i | 7.94µM* | /
CCCSc1oc(-c2cccs2)nc1S(=O)(=O)c1ccc(C)cc1 | / | / | 1.4% | / | 1.5% | /
CCC(=O)Nc1nc2ccc(S(C)(=O)=O)cc2s1 | / | / | 14.5% | / | -12.5% | /
CC(=O)C1=C(C)Nc2cc(C(F)(F)F)ccc2S1 | 31.6µM* | -4.6% | -4.4% | i | -2.3% | -17.5%
O=C(CCS(=O)(=O)c1nc(-c2cccs2)cc(C(F)(F)F)n1)Nc1cc(Br)ccc1O | / | / | 7.94µM* | / | ? | /
COc1cccc2c(=O)n(CC(=O)N3CCCc4ccccc43)ccc12 | 12.6µM* | 0.2% | 3.2% | i | 12.3% | /
O=C(Nc1ccc2c(c1)OCO2)C1COc2ccccc2O1 (stereo not given) | 12.6µM* | 1.9% | -19.1% | i | -5.8% | -22.0%
O=c1c2c([nH]c3ccc(Br)cc13)CCCC2 | 11.8% | -1.3% | -10.1% | i | -0.4% | -4.6%
Cc1ccc(NC(=O)Cn2c(=O)n(CC(=O)NCCc3ccccc3)c(=O)c3ccccc32)cc1 | / | / | ? | / | 10.9% | /
COc1ccc(-c2cc(C(=O)NCc3ccc(F)cc3)c3c(-c4ccc(F)cc4)[nH]nc3n2)cc1OC | / | / | 12.6µM* | / | ? | /
CCc1ccc(NC(=O)c2cc(-c3ccco3)on2)cc1 | 15.8µM* | -2.9% | -10.3% | i | -16.0% | 21.9%
O=S(=O)(c1cccc(Cl)c1)N1CCCC1 | 10.1% | -1.6% | 1.9% | i | 10.1% | -3.1%
Fc1ccc([C@@H]2CCNC[C@H]2COc2ccc3c(c2)OCO3)cc1 | / | / | 12.6µM* | / | ? | ?
O=c1c(-c2ccc(F)c(F)c2)nc2cncnc2n1Cc1ccccc1 | 12.6µM* | -6.3% | -6.7% | i | -18.6% | -23.1%
COCCNC(=O)c1cccc(Nc2nc3ccccc3n3nnnc23)c1 | / | / | -6.8% | / | 5.0% | /
O=C(/C=C\c1ccc(O)c(O)c1)O[C@H]1C[C@@](O)(C(=O)O)C[C@H](O)[C@@H]1O | ? | -7.0% | / | i | / | /
c1ccc(-n2c(-c3cccs3)nc3nc4ccccc4nc32)cc1 | / | / | 2.1% | / | / | /
CCOC(=O)N1CCN(C(=O)c2cnn3ccccc23)CC1 | 0.8% | -0.7% | 12.8% | 31.6µM* | -8.4% | -3.8%
CC(C)Cn1c(N)c(C(=O)CSc2ccc3c(c2)OCCO3)c(=O)n(C)c1=O | 457.5% | -6.5% | -6.9% | i | 7.5% | 2µM*
Cc1ccc(C(=O)/C=C/Nc2ccccc2C(N)=O)o1 | 39.9% | 0.2% | 12.6µM* | i | 12.6µM* | -21.1%
Cc1cccc(CNc2nc(-c3ccoc3)nc3ccccc23)c1 | 15.8µM* | -9.5% | -8.3% | i | -4.1% | ?
CCn1cc(C(=O)NCCc2ccc(Cl)cc2)c(=O)c2cc(S(=O)(=O)N3CCC(C)CC3)ccc21 | / | / | -10.6% | / | -7.6% | /
Cc1cc2oc3c(c(=O)c2cc1C)C(c1ccc(F)cc1)N(CCCN1CCOCC1)C3=O (stereo not given) | 20µM* | -6.4% | 28.7% | i | 22.9% | /
COc1ccc2nc(NCc3ccccc3)[nH]c2c1 | 15.4% | -6.8% | ? | i | ? | -1.5%
CCOC(=O)N1CCN(C(=O)c2cnn(-c3cccc(C)c3)c2-n2cccc2)CC1 | / | / | -14.3% | / | -0.7% | /
SMILES | Tau fil binding | Pol III holo inh | p53ts 39C tox | TsaE inh | p53ts 32C tox | ERK AVP inh
COc1ccccc1CNS(=O)(=O)c1cc(C(=O)Nc2cccc(C(F)(F)F)c2)ccc1F | / | / | -52.5% | / | 22.5% | /
Cc1ccc(C)c(CN2C(=O)c3ccccc3Sc3ccc(C(=O)NCc4ccco4)cc32)c1 | / | / | -23.0% | / | 17.9% | /
CCC(=O)Nc1ccc(Nc2ccccc2)cc1 | ? | -3.7% | 2.9% | i | -6.3% | -10.6%
COc1ccc(-c2cc(C(F)(F)F)nc(S(=O)(=O)CCCC(=O)Nc3cccc(O)c3)n2)cc1OC | / | / | 3.16µM* | / | ? | /
N#CCCS(=O)(=O)c1nnnn1-c1ccccc1 | 0.6% | -1.8% | 20µM* | i | ? | 18.0%
CCN(CC)CCCNC(=O)c1nn(-c2ccc(C)cc2)c(=O)c2c1c1ccccc1n2C | / | / | 9.2% | / | -9.3% | /
